“And” between values parts separate entries of the source, which are not always exact repeats. Equal entries are not always repeated. Results filed as inconclusive are left out. The source holds several records for some structures; these can differ, active in one and inactive in another. The source made the active and inactive calls. Unless noted, the call rests on the fitted dose curve.
Tests used:
[1] = Nuclear factor erythroid 2-related factor 2/antioxidant responsive element (Nrf2/ARE) small molecule agonists: qHTS cell viability counter screen in human keratinocytes (AID 1919968; active means well fitted curve in the direction sought with a large enough effect in the repeat runs; an effect the other way counts as inactive or inconclusive; further: nearly all actives have a fitted effect of over 55% in size; further: potency means the concentration at half of the fitted maximal effect)
Procedure, shortened: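 Cells of the KeratinoSens line were plated at 1,500 per well and left for 5 h before compound transfer from DMSO stocks. After a 23 h incubation (37 C, 5% CO2), CellTiter-Fluor was added. Signal was taken as fluorescence intensity 1 h later.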

[2] = Nuclear factor erythroid 2-related factor 2/antioxidant responsive element (Nrf2/ARE) small molecule agonists: luciferase reporter gene qHTS assay in human keratinocytes (AID 1919969); further: nearly all actives have a fitted effect of over 35% in size; further: potency means the concentration at half of the fitted maximal effect
[3] = G protein-coupled receptor (GPCR) small molecule agonists, calcium flux assay: HEK293 wild type cell line counter screen (AID 1920065)
Procedure, shortened: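 Tox21 10K compounds, 15 concentrations each in triplicate, pin-transferred in DMSO onto dye-loaded cells; kinetic read at 480/540 nm for 3 min, 1 s intervals.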

[4] = p53 small molecule agonists, cell-based qHTS assay with human liver microsomes: qHTS cell viability counter screen (AID 1963579); further: nearly all actives have a fitted effect of over 45% in size; further: potency means the concentration at half of the fitted maximal effect
Procedure, shortened: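 Viability of p53RE-bla cells is measured as CellTiter-Glo luminescence following a 16 h, 37 C incubation with compound, liver microsomes from human donors and NADPH.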

[5] = p53 small molecule agonists, cell-based qHTS assay with rat liver microsomes: qHTS cell viability counter screen (AID 1963580); further: nearly all actives have a fitted effect of over 45% in size; further: potency means the concentration at half of the fitted maximal effect
Procedure, shortened: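 Cytotoxicity counter screen: intracellular ATP read by CellTiter-Glo luminescence in the p53 reporter wells. HCT-116 p53RE-bla cells were treated for 16 h at 37 C alongside rat liver microsomes and NADPH, each 0.5 mg/mL final.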

[6] = p53 small molecule agonists, cell-based qHTS assay: qHTS cell viability counter screen (AID 1963581); further: nearly all actives have a fitted effect of over 45% in size
Procedure, shortened: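 ATP content measured by luminescence in HCT-116 p53RE-bla cells treated 16 h at 37 C, same wells as the reporter screen.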

[7] = target: 5-hydroxytryptamine receptor 2A (Homo sapiens) (UniProt P28223); test: 5-hydroxytryptamine receptor 2A (HTR2A) small molecule antagonists, cell-based qHTS assay (AID 1963586); further: nearly all actives have a fitted effect of over 45% in size
5-hydroxytryptamine receptor 2A (Homo sapiens), sequence (P28223 whole entry, looked up): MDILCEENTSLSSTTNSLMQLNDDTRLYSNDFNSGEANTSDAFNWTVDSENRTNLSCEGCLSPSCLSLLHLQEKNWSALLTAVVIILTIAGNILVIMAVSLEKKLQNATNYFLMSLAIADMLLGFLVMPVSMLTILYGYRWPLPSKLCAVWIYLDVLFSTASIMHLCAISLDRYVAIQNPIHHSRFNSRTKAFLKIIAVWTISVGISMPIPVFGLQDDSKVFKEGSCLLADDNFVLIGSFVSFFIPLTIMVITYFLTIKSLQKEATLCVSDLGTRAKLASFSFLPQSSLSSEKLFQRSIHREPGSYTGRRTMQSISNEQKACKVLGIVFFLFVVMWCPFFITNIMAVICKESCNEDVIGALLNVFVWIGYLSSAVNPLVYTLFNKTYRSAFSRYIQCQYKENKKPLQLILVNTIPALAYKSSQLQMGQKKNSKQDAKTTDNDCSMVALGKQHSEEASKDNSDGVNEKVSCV
Procedure, shortened: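 CHO cells stably expressing human HTR2A were plated for 18 h at 37 C, then loaded with calcium dye for 1 h. Compounds were preincubated 5 min at room temperature before DOI (4 nM solution) was added. Kinetic fluorescence was read for 3 min.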

[8] = target: 5-hydroxytryptamine receptor 2A (Homo sapiens) (UniProt P28223); test: 5-hydroxytryptamine receptor 2A (HTR2A) small molecule agonists, cell-based qHTS assay (AID 1963587); further: nearly all actives have a fitted effect of over 30% in size
Procedure, shortened: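 Kinetic calcium-flux fluorescence (2 min, 1 sec intervals) after compound addition in agonist mode. HTR2A-CHO cells were cultured 18 h, then dye-loaded 1 h at 37 C.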

[9] = target: Muscarinic acetylcholine receptor M1 (Homo sapiens) (UniProt P11229); test: Cholinergic receptor muscarinic 1 (CHRM1) small molecule antagonists, cell-based qHTS assay (AID 1963588); further: nearly all actives have a fitted effect of over 40% in size
Muscarinic acetylcholine receptor M1 (Homo sapiens), sequence (P11229 whole entry, looked up): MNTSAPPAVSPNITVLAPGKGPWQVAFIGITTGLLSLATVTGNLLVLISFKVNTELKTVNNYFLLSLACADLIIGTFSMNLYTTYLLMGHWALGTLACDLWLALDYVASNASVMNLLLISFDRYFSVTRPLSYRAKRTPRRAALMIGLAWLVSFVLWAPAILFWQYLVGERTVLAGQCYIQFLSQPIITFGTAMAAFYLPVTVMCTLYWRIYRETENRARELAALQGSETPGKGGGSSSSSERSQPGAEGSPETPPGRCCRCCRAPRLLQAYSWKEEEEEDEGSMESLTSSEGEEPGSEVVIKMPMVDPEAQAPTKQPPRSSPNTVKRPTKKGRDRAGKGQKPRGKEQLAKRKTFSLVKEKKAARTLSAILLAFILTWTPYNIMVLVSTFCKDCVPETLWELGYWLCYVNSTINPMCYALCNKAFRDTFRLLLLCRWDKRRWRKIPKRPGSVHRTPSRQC
Procedure, shortened: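 Compounds were tested at 15 concentrations in three independent runs. Dye-loaded CHRM1-CHO cells were exposed 5 min at room temperature before stimulation by acetylcholine added at 50nM. Intracellular calcium was read kinetically on FDSS for 3 min.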

[10] = target: Muscarinic acetylcholine receptor M1 (Homo sapiens) (UniProt P11229); test: Cholinergic receptor muscarinic 1 (CHRM1) small molecule agonists, cell-based qHTS assay (AID 1963589); further: nearly all actives have a fitted effect of over 35% in size
Procedure, shortened: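 Homogeneous fluorescence calcium flux, agonist mode. Human M1-expressing CHO cells; compound dosed at 15 concentrations, three independent runs; signal sampled every 1 sec.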

[11] = cAMP Responsive Elements (CRE) small molecule agonists, cell-based qHTS assay (AID 1963590)
Procedure, shortened: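 HEK 293T cells stably bearing CRE-bla were plated at 2,000 cells per well and rested 18 h. Compounds, positive controls or DMSO were added for 3 h at 37 C. LiveBLAzer B/G substrate was then loaded for 2 h at room temperature.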

[12] = cAMP Responsive Elements (CRE) small molecule antagonists, cell-based qHTS assay (AID 1963591; active means well fitted inhibition curve with a large enough effect in the signal ratio in the repeat runs, not every such curve was filed as active; the % refers to the signal ratio)
Procedure, shortened: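 First, CRE-bla HEK293T cells settled 18 h at 37 C. Next, compound and 0.25 uM final NKH477 were applied for 3 h. Last, LiveBLAzer B/G substrate was loaded for 2 h at room temperature.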

[13] = target: Beta-2 adrenergic receptor (Homo sapiens) (UniProt P07550); test: Adrenergic beta2 receptor (ADRB2) small molecule antagonists, cell-based qHTS assay (AID 1963592); further: series mostly up to about 92 µM; nearly all actives have a fitted effect of over 50% in size
Beta-2 adrenergic receptor (Homo sapiens), sequence (P07550 whole entry, looked up): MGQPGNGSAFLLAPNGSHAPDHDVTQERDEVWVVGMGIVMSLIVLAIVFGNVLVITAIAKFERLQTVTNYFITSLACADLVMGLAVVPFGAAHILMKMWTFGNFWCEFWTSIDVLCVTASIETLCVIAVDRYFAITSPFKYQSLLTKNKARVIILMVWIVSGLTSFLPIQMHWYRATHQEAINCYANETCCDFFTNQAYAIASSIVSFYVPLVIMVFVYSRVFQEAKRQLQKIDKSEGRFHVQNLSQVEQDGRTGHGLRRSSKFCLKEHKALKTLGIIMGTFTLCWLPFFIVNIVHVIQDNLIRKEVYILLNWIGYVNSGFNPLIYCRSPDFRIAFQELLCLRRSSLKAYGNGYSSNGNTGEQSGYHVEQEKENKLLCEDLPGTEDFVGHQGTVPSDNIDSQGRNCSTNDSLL
Procedure, shortened: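 Assay format: CHO-ADRB2 cells, 18-20hr seeding at 37C/5% CO2, then compound plus 1nM isoproterenol agonist mix for 0.5hr RT. Homogeneous time-resolved fluorescence cAMP detection after 1hr, expressed as 665/615 nm ratio.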

[14] = target: Beta-2 adrenergic receptor (Homo sapiens) (UniProt P07550); test: Adrenergic beta2 receptor (ADRB2) small molecule agonists, cell-based qHTS assay (AID 1963593);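 further: CHO cells stably overexpressing human ADRB2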
Procedure, shortened: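 CHO cells stably over-expressing ADRB2 were plated overnight at 37C, then dosed with compounds plus a stimulation mix containing 100uM IBMX and 25uM Ro-20-1724 for 0.5hr at room temperature. cAMP was measured by HTRF competition, 1hr.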

[15] = target: D(2) dopamine receptor (Homo sapiens) (UniProt P14416); test: Dopamine D2 receptor (DRD2) small molecule antagonists, cell-based qHTS assay (AID 1963595; active means well fitted inhibition curve with a large enough effect in the signal ratio in the repeat runs, with a control signal flat; the % refers to the signal ratio)
D(2) dopamine receptor (Homo sapiens), sequence (P14416 whole entry, looked up): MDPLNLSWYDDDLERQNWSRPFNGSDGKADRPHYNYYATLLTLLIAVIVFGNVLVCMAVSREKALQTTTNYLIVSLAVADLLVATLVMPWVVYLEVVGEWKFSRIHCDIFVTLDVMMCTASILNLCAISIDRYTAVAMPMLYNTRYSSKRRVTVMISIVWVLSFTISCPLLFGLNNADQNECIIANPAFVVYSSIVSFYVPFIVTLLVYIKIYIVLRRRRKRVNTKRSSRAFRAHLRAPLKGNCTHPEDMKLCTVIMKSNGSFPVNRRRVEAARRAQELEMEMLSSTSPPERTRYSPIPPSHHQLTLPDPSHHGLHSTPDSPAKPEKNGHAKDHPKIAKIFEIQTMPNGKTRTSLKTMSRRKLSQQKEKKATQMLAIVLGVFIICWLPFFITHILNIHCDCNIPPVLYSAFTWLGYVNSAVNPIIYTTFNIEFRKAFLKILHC
Procedure, shortened: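 Cells were plated and grown for 24 h at 37 °C. Ro20-1724 (0.1 mM final) went in first, then compound for 10 min. NKH477 (200 nM) with quinpirole (12 nM) followed for 30 min at RT, then HTRF detection reagents for 1 h.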

[16] = target: KiSS-1 receptor (Homo sapiens) (UniProt Q969F8); test: Human kisspeptin (KISS1R) small molecule agonists, calcium flux assay in KISS1R-HEK293 cells (AID 1920064; active means well fitted curve in the direction sought with a large enough effect in the repeat runs; an effect the other way counts as inactive or inconclusive)
KiSS-1 receptor (Homo sapiens), sequence (Q969F8 whole entry, looked up): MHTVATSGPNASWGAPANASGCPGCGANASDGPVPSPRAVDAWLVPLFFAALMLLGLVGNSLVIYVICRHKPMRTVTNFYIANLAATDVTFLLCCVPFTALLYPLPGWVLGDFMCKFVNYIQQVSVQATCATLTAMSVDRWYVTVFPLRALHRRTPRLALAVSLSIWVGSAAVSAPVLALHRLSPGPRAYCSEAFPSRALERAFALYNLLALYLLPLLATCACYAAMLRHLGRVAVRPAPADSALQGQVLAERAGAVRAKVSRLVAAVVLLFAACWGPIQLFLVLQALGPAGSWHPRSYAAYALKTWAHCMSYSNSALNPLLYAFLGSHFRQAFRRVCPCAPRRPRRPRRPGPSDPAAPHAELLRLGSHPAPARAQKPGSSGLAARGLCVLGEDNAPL
Procedure, shortened: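 Cell line: HEK293, stable human KISS1R. Dye loading 1 h at 37 C after 18 h culture. Read: kinetic fluorescence, 480/540 nm, 3 min at 1 s intervals.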

[17] = p53 small molecule agonists, cell-based qHTS assay with human liver microsomes (AID 1963577);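 further: p53 response element beta-lactamase reporter cells with liver microsomes plus NADPH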
Procedure, shortened: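 HLM-supplemented p53RE-bla reporter assay: 16 h compound exposure at 37 C, microsomes and NADPH each 0.5 mg/mL final, read by fluorescence intensity.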

[18] = p53 small molecule agonists, cell-based qHTS assay with rat liver microsomes (AID 1963578)
Procedure, shortened: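 Quantitative HTS of the Tox21 10K library: p53RE-bla cells, rat liver microsomes plus NADPH at 0.5 mg/mL final each, 16 h at 37 C, beta-lactamase fluorescence detection.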

[19] = p53 small molecule agonists, cell-based qHTS assay (AID 1963582; active means well fitted activation curve with a large enough effect in the signal ratio in the repeat runs, not every such curve was filed as active; the % refers to the signal ratio)
Procedure, shortened: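 16 h compound exposure (37 C) of p53 response element–bla cells, preceded by 5 h recovery at 37 C/5% CO2; read-out via LiveBLAzer B/G FRET substrate, 2 h RT, fluorescence intensity.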

[20] = target: D(2) dopamine receptor (Homo sapiens) (UniProt P14416); test: Dopamine D2 receptor (DRD2) small molecule agonists, cell-based qHTS assay (AID 1963594); further: nearly all actives have a fitted effect of over 35% in size
Procedure, shortened: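 cAMP accumulation in DRD2-HEK293 cells measured by HTRF after 1 h detection; compounds added 10 min before NKH477 (200nM […]) forskolin-analogue stimulation, 30 min at room temperature, with Ro20-1724 present at 0.1 mM final.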
On the % scale 0 is the no-effect control and ±100 the full control effect.

Cn1sccc1=O
inactive: Potency [3] | Potency [6] | Potency [7] | Potency [8] | Potency [9] | Potency [10] | Potency [11] | Potency [12] | Potency [13] | Potency [14] | Potency [15]
active: Potency [1] 43.3 µM and 13.7 µM | Potency [2] 13.7 µM and 6.86 µM | Potency [5] 18.2 µM
28.9 µM (active) and inactive: Potency [4]

Cc1ccccc1S(=O)(=O)O
inactive: Potency [1] | Potency [2] | Potency [16] | Potency [3] | Potency [17] | Potency [18] | Potency [4] | Potency [5] | Potency [6] | Potency [19] | Potency [7] | Potency [8] | Potency [9] | Potency [10] | Potency [11] | Potency [12] | Potency [13] | Potency [14] | Potency [20]

CCCCCCN
inactive: Potency [1] | Potency [2] | Potency [16] | Potency [3] | Potency [17] | Potency [18] | Potency [4] | Potency [5] | Potency [6] | Potency [19] | Potency [7] | Potency [8] | Potency [10] | Potency [11] | Potency [12] | Potency [13] | Potency [14] | Potency [20] | Potency [15]

CC(C)(C)OC=O
inactive: Potency [1] | Potency [2] | Potency [16] | Potency [3] | Potency [17] | Potency [18] | Potency [4] | Potency [5] | Potency [6] | Potency [19] | Potency [7] | Potency [8] | Potency [9] | Potency [10] | Potency [11] | Potency [12] | Potency [13] | Potency [14] | Potency [20] | Potency [15]

CC(C)C(=O)O
inactive: Potency [1] | Potency [2] | Potency [16] | Potency [3] | Potency [17] | Potency [18] | Potency [4] | Potency [5] | Potency [6] | Potency [19] | Potency [7] | Potency [8] | Potency [9] | Potency [10] | Potency [11] | Potency [12] | Potency [13] | Potency [14] | Potency [20] | Potency [15]

Oc1ccc(/C=C/c2cc(O)cc(O)c2)cc1
active: Potency [2] 4.9 µM and 7.7 µM and 11.9 µM
inactive: Potency [1] | Potency [16] | Potency [3] | Potency [17] | Potency [18] | Potency [4] | Potency [5] | Potency [6] | Potency [19] | Potency [12] | Potency [13] | Potency [20] | Potency [15]

O=S(=O)(O)c1cccc2c(S(=O)(=O)O)cccc12
inactive: Potency [1] | Potency [2] | Potency [17] | Potency [18] | Potency [4] | Potency [5] | Potency [6] | Potency [19] | Potency [7] | Potency [8] | Potency [9] | Potency [10] | Potency [12] | Potency [13] | Potency [14] | Potency [20] | Potency [15]

O=c1oc2c(O)c(O)cc3c(=O)oc4c(O)c(O)cc1c4c23
inactive: activity change, negative = cytotoxicity [1] -4.32% [at 19 µM] | activity, positive = activation [2] -10.8% [at 19 µM] | activation [16] -1.64% [at 15.8 µM] | activation [3] 0.163% [at 11.8 µM] | activation [17] -4.17% [at 13.5 µM] | activation [18] -5.41% [at 13.6 µM] | activity change, negative = cytotoxicity [4] 3.06% [at 13.5 µM] | activity change, negative = cytotoxicity [5] -3.76% [at 13.5 µM] | activity change, negative = cytotoxicity [6] -7.94% [at 13.5 µM] | activation [19] -1.21% [at 13.5 µM] | activity, negative = inhibition [7] -5.93% [at 12.7 µM] | activation [8] 2.19% [at 15.9 µM] | activity, negative = inhibition [9] 14.7% [at 12.6 µM] | activation [10] 0.409% [at 15.8 µM] | activation [11] -1.26% [at 19 µM] | activity change, negative = inhibition [12] -7.75% [at 18.9 µM] | activity change, negative = inhibition [13] -0.63% [at 19 µM] | activation [20] 15.6% [at 19 µM] | activity change, negative = inhibition [15] 0.195% [at 18.9 µM]

CC/C=C\CCO
inactive: Potency [1] | Potency [2] | Potency [16] | Potency [3] | Potency [17] | Potency [18] | Potency [4] | Potency [5] | Potency [6] | Potency [7] | Potency [8] | Potency [9] | Potency [10] | Potency [11] | Potency [12] | Potency [13] | Potency [14] | Potency [20]

CC(COCCO)OCCO (centres undefined)
inactive: Potency [1] | Potency [2] | Potency [16] | Potency [3] | Potency [17] | Potency [18] | Potency [4] | Potency [5] | Potency [6] | Potency [19] | Potency [7] | Potency [8] | Potency [9] | Potency [10] | Potency [11] | Potency [12] | Potency [20] | Potency [15]

CCC(C)NC(N)=O (centres undefined)
inactive: Potency [1] | Potency [2] | Potency [16] | Potency [3] | Potency [17] | Potency [18] | Potency [4] | Potency [5] | Potency [6] | Potency [19] | Potency [8] | Potency [9] | Potency [10] | Potency [11] | Potency [12] | Potency [13] | Potency [14] | Potency [20] | Potency [15]

COc1ccc(C(=O)NCc2ccc(OCCN(C)C)cc2)cc1OC
inactive: Potency [1] | Potency [2] | Potency [16] | Potency [3] | Potency [17] | Potency [18] | Potency [4] | Potency [5] | Potency [6] | Potency [19] | Potency [7] | Potency [8] | Potency [9] | Potency [10] | Potency [11] | Potency [12] | Potency [13] | Potency [14] | Potency [20] | Potency [15]

C1COC1
inactive: Potency [1] | Potency [2] | Potency [17] | Potency [18] | Potency [4] | Potency [5] | Potency [6] | Potency [19] | Potency [7] | Potency [8] | Potency [9] | Potency [10] | Potency [11] | Potency [12] | Potency [14] | Potency [20] | Potency [15]

C#C[C@]1(O)CC[C@H]2[C@@H]3CCC4=CC(=O)CC[C@@H]4[C@H]3CC[C@@]21C
inactive: Potency [1] | Potency [2] | Potency [3] | Potency [12] | Potency [13] | Potency [14] | Potency [20] | Potency [15]

CCC/C=C/C=O
inactive: Potency [1] | Potency [2] | Potency [3] | Potency [4] | Potency [5] | Potency [6] | Potency [7] | Potency [8] | Potency [9] | Potency [10] | Potency [11] | Potency [12] | Potency [13] | Potency [14] | Potency [20] | Potency [15]

— PubChem BioAssay (Tox21)
